Abs 340nm = absorbance at 340 nm; compound absorbance at 340 nm, fold over control; fold change at 10 µM; 65,000 tested, under 10 active;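 active means at 10 µM dose, initial 340 nm absorbance at least 2 fold that of control wells; inactive means change under 2 fold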;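 further: initial absorbance extrapolated from kinetic A340 decline of NADH oxidation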
MK inhibit = S. pneumoniae mevalonate kinase inhibition; inhibition, % at 10 µM; purified MK, PK/LDH-coupled NADH absorbance 340 nm; 0.48% of 65,000 active;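 active means ranked among the strongest by inhibition in the single 10 µM screen, a fixed top-ranked set picked for dose follow-up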
Autofluor 339 = intrinsic fluorescence of library compounds, ex339/em460 – biochemical, MLSMR library, data from DPM-DC assay, artefact control, profiling panel | compound autofluorescence, ex339/em460 nm, NADH buffer; hits give high values; 1 = no-compound wells, NADH background | fluorescence fold increase at 10 µM | 5.5% of 65,000 active | AID 709;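 active means at 10 µM, mean starting fluorescence two-fold or more over control wells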;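 further: signal is the first read of a kinetic run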
Spn DPM-DC inh = S. pneumoniae DPM-DC inhibition; purified DPM-DC, PK/LDH coupled NADH fluorescence; AID 556; calls only at 10 µM; 0.49% of 65,000 active;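 active means the 320 compounds with the highest percent inhibition in the single-dose primary screen, excluding strongly autofluorescent ones, cut at about 32% in these data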;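 further: kinetic rate of NADH fluorescence loss reporting ADP formed by the decarboxylase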
PMK inhibit = S. pneumoniae PMK inhibition; purified PMK, PK/LDH-coupled NADH absorbance 340 nm; inhibition, % at 10 µM; 0.49% of 65,000 active;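 active means top-ranked compounds by inhibition in the single 10 µM screen, taking a fixed number of the strongest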;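 further: 0% = full reaction with DMSO carrier and 100% = background rate without enzyme reaction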
NADH enzymes = inhibition of NAD/NADH coupling enzymes, library profiling; IC50, µM (highest dose often 10 µM), for the others: at the top dose inhibition; AID 774; coupled PK/LDH NADH assays, four targets; 0.02% of 65,000 active;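 active means single-dose screening hits from any of four coupled enzyme assays that gave an IC50 when retested across doses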;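 further: the DPM-DC format reads NADH fluorescence rather than 340 nm absorbance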
Numbers without * were called inactive; i = inactive; . = not tested or not shown; + = active, no number. Only some compounds are listed: those with a hit (about 6.8% of all), similar ones and a draw of the others.

SMILES | Abs 340nm | MK inhibit | Autofluor 339 | Spn DPM-DC inh | PMK inhibit | NADH enzymes
O=C1CC(C(=O)Nc2nccs2)C(c2ccccc2)O1 (configuration not stated) | 1 | 8 | 1 | i | 8 | 6%
CC(=O)CCc1ccc2oc(C(=O)O)c(C)c2c1 | 1.3 | 2 | 1.1 | i | 4 | 2%
O=C(Nc1ccc(F)cc1F)c1cc2ncc(Br)cn2n1 | 1 | 6 | 1.1 | i | 2 | 5%
COc1ccc(CNC(=O)c2ccc(NC(=O)C3CCCO3)cc2)cc1 (configuration not stated) | 1 | 4 | 1.2 | i | 0 | 1%
CCOC(=O)N1CCN(C(=O)c2ccc3nc4ccsc4c(=O)n3c2)CC1 | 1 | 4 | 2.2* | . | 5 | 2%
CCC(C)NC(=O)c1ccccc1C(=O)NC(C)CC (configuration not stated) | 1.1 | 5 | 1.1 | i | 0 | 2%
Cc1ccc2nc3c(c(N)c2c1)CCN3c1ccccc1 | 1.1 | 1 | 3.7* | . | 3 | 2%
COCCCNC(=O)c1ccc2nc3ccccc3c(=O)n2c1 | 1.1 | 0 | 4.9* | . | 21 | 11%
NC(N)=NC(=O)c1nc(Cl)c(N)nc1N | 1 | 11 | 2* | i | 11 | 8%
CCCCOC(=O)C1Cc2ccccc2C(=O)O1 (configuration not stated) | 1 | 9 | 1.1 | i | 7 | 5%
CCN(CC)CCN1C(=O)c2ccccc2NC1c1cccc(F)c1 (configuration not stated) | 1 | 7 | 2.1* | . | 10 | 9%
CCOc1ccccc1C1C(C(N)=O)=C(C)Nc2nc(CCCO)nn21 (configuration not stated) | 1 | 6 | 1.1 | i | 4 | 3%
O=c1oc2c(CN3CCOCC3)c(O)c(Cl)cc2c2c1CCC2 | 1.1 | 6 | 3.8* | . | 9 | 8%
CCCC(=O)Nc1nn(C)c2nc3c(C)cccc3cc12 | 1.1 | 4 | 1.7 | i | 2 | 3%
Cc1nn(C)c(C)c1NC(=O)CSc1nc(-c2ccccc2F)nc2c1cnn2-c1ccccc1 | 1 | 0 | 2.1* | i | 18 | 10%
CC1(C)CC(=O)N(c2ccccc2)C1(C)O (configuration not stated) | 1 | 5 | 1.1 | i | 1 | 3%
COc1ccc(-c2nc(C#N)c(NCCCN(C)C)o2)cc1OC | 1 | 33 | 3.1* | . | 16 | 8%
CC1CC(C)CN(c2nc3c(c(=O)[nH]c(=O)n3C)n2CCSc2nc3ccccc3o2)C1 (configuration not stated) | 1 | 4 | 1.1 | i | 4 | 3%
CCCn1nc(NC(=O)c2ccco2)c2cc3ccc(C)cc3nc21 | 1 | 8 | 3.9* | . | 0 | 4%
COC(=O)CCC(=O)N1CCc2cc(S(=O)(=O)N3CCN(c4ccccc4Cl)CC3)ccc21 | 1 | 3 | 1.1 | i | 10 | 4%
CCOc1ccc(CNC(=O)C2CCN(S(=O)(=O)N3CCCC3)CC2)cc1OC | 1 | 0 | 1.1 | i | 26* | 9%
Cc1cc(C)n2cc(CSC3=NCCS3)nc2n1 | 1 | 0 | 4.8* | . | 2 | 1%
Cc1cc(N2CCN(C3CCCC3)CC2)n2nc(C)c(-c3ccccc3)c2n1 | 1 | 9 | 0.79 | + | 13 | 21%
CCC(=O)N(Cc1cc2cc(OC)ccc2[nH]c1=O)c1cc(C)ccc1C | 1 | 7 | 2.4* | + | 20 | 20%
CNC(=O)c1cc2c(=O)n3cc(C)ccc3nc2n(Cc2ccco2)c1=N | 1 | 3 | 2* | i | 3 | 4%
SMILES | Abs 340nm | MK inhibit | Autofluor 339 | Spn DPM-DC inh | PMK inhibit | NADH enzymes
Cc1ccc2oc(=O)c3cnn(CC(=O)N(CCCN4CCOCC4)Cc4ccco4)c3c2c1 | 1 | 1 | 1.1 | i | 0 | 1%
COc1ccc2c(-c3cccnc3)cc(=O)[nH]c2c1 | 1 | 3 | 2.1* | i | 11 | 6%
O=C(COc1ccc2c(c1)C(=O)CC1(CCCCC1)O2)NCc1ccccn1 | 1 | 0 | 5.1* | . | 10 | 5%
COc1ccc(CN(C)CCc2ccccn2)cc1OC | 1 | 8 | 1 | i | 18 | 9%
CCCCNC(=O)COC(=O)c1cc2c(C)nn(-c3ccccc3)c2s1 | 1 | 8 | 2.5* | i | 17 | 13%
COc1ccc2[nH]c(=O)c(C(c3nnnn3CC3CCCO3)N3CCc4ccccc4C3)cc2c1 (configuration not stated) | 1 | 5 | 3* | i | 8 | 7%
CCc1nnc(NC=C2C(=O)OC(C)(C)OC2=O)s1 | 1.1 | 4 | 1.1 | i | 15 | 7%
CCC(=O)Nc1c2c(nn1-c1ccc(OC)cc1)CS(=O)C2 (configuration not stated) | 1 | 2 | 1.1 | i | 2 | 1%
